Source: ChEMBL document CHEMBL4888484, “Replenishing the malaria drug discovery pipeline: Screening and hit evaluation of the MMV Hit Generation Library 1 (HGL1) against asexual blood stage Plasmodium falciparum ,using a nano luciferase reporter read-out” (2022)
Among all 4,800 compounds or so, about 420 (8.8%) showed an effect of 50% or more. For the sample, strong results were picked, then their nearest neighbours and some compounds at random.

Each compound was assayed on Plasmodium falciparum (assay: Confirmatory screen in NF54 nanoGlo assay, in single point, at 2uM, 72h). Conditions: timepoint 72 hour.
Format: functional, Erythrocyte

Compound	% Inhibition [%]
CC(C)Nc1nc2nonc2n2cnnc12	69
CCN1C(=O)[C@@]2(CC(=O)Nc3c2c(C)nn3-c2ncnc3nc[nH]c23)c2cc(C)ccc21	2
Cc1cnc(NC(=O)C(=O)N2CCC[C@H](n3cccn3)C2)s1	-4
O=C1CCCC1C(c1ccccc1)N(C1=NS(=O)(=O)c2ccccc21)c1ccccc1 (stereo not drawn)	-10
COc1cc(C(=O)Nc2ccc3sc(NC(=O)c4cc(OC)c(OC)c(OC)c4)nc3n2)cc(OC)c1OC	56
CNc1nc(Nc2ccc3c(c2)OCCO3)nc2ccccc12	95
CCC1=NN2C(=NC(C(=O)O)=C[C@H]2c2ccc(O)cc2)N1	-7
CC(=O)Nc1ccc(NC(=O)CCC(C)C)cc1	-9
C=CCOc1ccc(Cl)c(C(=O)N[C@H]2CCS(=O)(=O)C2)n1	0
COc1ccc(C(=O)N[C@@H](C(=O)Nc2ccccc2C)c2ccc(Cl)cc2)cc1	7
CCC(C)(C)NCC(=O)Nc1cc(F)ccc1F	-13
COc1ccc(C2=Nc3ccc(S(=O)(=O)N4CCOCC4)cc3S(=O)(=O)N2)cc1	-10
CN1CCN(C(=O)[C@H](C(=O)c2ccccc2)n2cc(Cl)ccc2=O)CC1	-9
CCO[C@H]1C[C@H](NC(=O)Nc2ccc(F)c(C3CC3)c2)C1	2
CC1CC(C(=O)Nc2[nH]c(=O)ncc2F)CC(C)(C)C1 (stereo not drawn)	92
Cc1ccccc1Cn1nc2ccc(S(=O)(=O)N3CCOCC3)cn2c1=O	4
O=C1NCCCOc2cccc(c2)[C@H]2c3ccc(cc3CCN2C(=O)CCN2CCOCC2)Oc2ccc(O)c1c2	59
CN(CCCNC(=O)Cc1n[nH]c(=O)c2ccccc12)Cc1ccccc1	-2
Oc1cccc(CN2CCC3(CC2)C[C@H](c2ccccc2)CN(C2CC2)C3)c1	31
Cc1nn(C)cc1-c1nn(-c2nc(C3CC3)cc(C(F)(F)F)n2)c(-c2cn(C)nc2C)c1C	16
CC(=O)Nc1ccc(NC(=O)CN2CCCN(c3cncc(F)c3)CC2)cc1	-1
Oc1ccc([C@@H](c2cn(-c3nc(-c4ccc(Cl)cc4)cs3)nc2-c2ccccc2)c2c(-c3ccccc3)nn(-c3nc(-c4ccc(Cl)cc4)cs3)c2O)cc1	6
Cc1cc(NC(=O)Cn2c(=O)n(CCc3ccccc3)c(=O)c3ccccc32)no1	4
Cc1c(N=C2NC3(CCCCC3)Cc3ccccc32)c(=O)n(C)n1-c1ccccc1	-1
COc1ccc(NC(=O)c2nc(Nc3ccccc3)c3ccccc3n2)cc1	17
COc1nc(NC[C@H]2CCCN2C(C)C)ncc1F	66
O[C@H]1CNCC[C@@H]1Nc1cc(-c2ccccc2)nc2ccccc12	46
Cn1nc(N)c2cc(C(F)(F)F)ccc21	-2
